Assay results as given in the supplement of paper PMC10849652.
Of roughly 7,900 targets only a part is listed; those with a hit were picked by preference. About 0.6% of all pairs of compound and target were hits. Unmarked numbers belong to inactive results.

Assays:
Experiment in all cases: log2 fold change, soluble protein after heating vs DMSO (PISA); higher = thermal stabilisation; K562 cells, 10 uM, 30 min; active = over 0.2 and 3.5 SD of the protein, either way, in both replicates (recomputed)
erlotinib = compound: C#Cc1cccc(Nc2ncnc3cc(OCCOC)c(OCCOC)cc23)c1 [erlotinib]
Outline: (§1)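 K562 cells at 2×10^6 cells/mL were treated for 30 min with 10 μM compound, and aliquots were heated for 3 min over 48°C-58°C before pooling. Extraction used PBS with 0.5% NP-40 at 4°C, and soluble protein was the supernatant after 21,000xg for 90 min, measured by TMTpro 16plex LC-MS/MS with channel sums equalised. Thermal stability values, relative to control samples and from duplicates, are log2 fold changes.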

[1] = compound: C/C(=N\NC(=O)C1=CC(=CC=C1)S(=O)(=O)N2CCOCC2)/C3=C(C=CC(=C3)Cl)O
Outline: as §1

[2] = compound: C1=CC(=C(C=C1Cl)C2=NC3=NC=CN=C3C(=N2)NC4=CC=NC=C4)F
Outline: as §1

[3] = compound: C1=CC(=CC=C1C2=NC3=C(N2)C=C(C=C3)C(=O)N)OC4=CC=C(C=C4)Cl
Outline: as §1

[4] = compound: C1=CC2=C(C=CC(=C2)/C=C\3/C(=O)NC(=NCC4=CC=CS4)S3)N=C1
Outline: as §1

[5] = compound: C1=CC2=NC=CN=C2C=C1/C=C/3\C(=O)NC(=O)S3
Outline: as §1

[6] = compound: C1=CC=C(C=C1)C2=NC(=C(N2)C3=CC=NC=C3)C4=CC(=C(C=C4)Cl)O
Outline: as §1

[7] = compound: C1=CC=C2C(=C1)C3=NNC4=CC=CC(=C43)C2=O
Outline: as §1

[8] = compound: C1CCN(C1)C(=O)NC2=CC=CC(=C2)NC3=NC=C(C(=N3)NCCC4=CN=CN4)Br
Outline: as §1

[9] = compound: C1CN(CCC1(CC2=CC=C(C=C2)Cl)N)C3=NC=NC4=C3C=CN4
Outline: as §1

IRAK-1-4 Inhibitor I = compound: C1COCCN1CCN2C3=CC=CC=C3N=C2NC(=O)C4=CC(=CC=C4)[N+](=O)[O-] [IRAK-1-4 Inhibitor I]
Outline: as §1

ibrutinib = compound: C=CC(=O)N1CCC[C@@H](n2nc(-c3ccc(Oc4ccccc4)cc3)c3c(N)ncnc32)C1 [ibrutinib]
Outline: as §1

[10] = compound: CC(=O)c1cnc2ccc(-c3cc(Cl)c(O)c(Cl)c3)nc2c1N[C@H]1CC[C@H](CN(C)C)CC1
Outline: as §1

ralimetinib = compound: CC(C)(C)Cn1c(N)nc2ccc(-c3[nH]c(C(C)(C)C)nc3-c3ccc(F)cc3)nc21 [ralimetinib]
Outline: as §1

[11] = compound: CC(C)(O)CC(=O)NCCn1ccc2ncnc(Nc3ccc(Oc4cccc(C(F)(F)F)c4)c(Cl)c3)c21
Outline: as §1

[12] = compound: CC(C)C1=C2N=C(C=C(N2N=C1)NCC3=CC=CC=C3)NCCCCCCN
Outline: as §1

[13] = compound: CC(C)C[C@@H](C=O)NC(=O)[C@H](CC(C)C)NC(=O)[C@H](CC(C)C)NC(=O)OCc1ccccc1
Outline: as §1

pinometostat = compound: CC(C)N(C[C@H]1O[C@@H](n2cnc3c(N)ncnc32)[C@H](O)[C@@H]1O)[C@H]1C[C@@H](CCc2nc3cc(C(C)(C)C)ccc3[nH]2)C1 [pinometostat]
Outline: as §1

[14] = compound: CC1=C(C(CC(=O)N1)C2=CC=C(C=C2)C(F)(F)F)C(=O)NC3=C(C=C4C(=C3)C=NN4)F
Outline: as §1

[15] = compound: CC1=C(C2=C(C=C1)C(=O)C3=CC=CC=C3N2CCCN)C
Outline: as §1

Chain of UniProt Q6BDS2 (Q6BDS2 whole entry, looked up): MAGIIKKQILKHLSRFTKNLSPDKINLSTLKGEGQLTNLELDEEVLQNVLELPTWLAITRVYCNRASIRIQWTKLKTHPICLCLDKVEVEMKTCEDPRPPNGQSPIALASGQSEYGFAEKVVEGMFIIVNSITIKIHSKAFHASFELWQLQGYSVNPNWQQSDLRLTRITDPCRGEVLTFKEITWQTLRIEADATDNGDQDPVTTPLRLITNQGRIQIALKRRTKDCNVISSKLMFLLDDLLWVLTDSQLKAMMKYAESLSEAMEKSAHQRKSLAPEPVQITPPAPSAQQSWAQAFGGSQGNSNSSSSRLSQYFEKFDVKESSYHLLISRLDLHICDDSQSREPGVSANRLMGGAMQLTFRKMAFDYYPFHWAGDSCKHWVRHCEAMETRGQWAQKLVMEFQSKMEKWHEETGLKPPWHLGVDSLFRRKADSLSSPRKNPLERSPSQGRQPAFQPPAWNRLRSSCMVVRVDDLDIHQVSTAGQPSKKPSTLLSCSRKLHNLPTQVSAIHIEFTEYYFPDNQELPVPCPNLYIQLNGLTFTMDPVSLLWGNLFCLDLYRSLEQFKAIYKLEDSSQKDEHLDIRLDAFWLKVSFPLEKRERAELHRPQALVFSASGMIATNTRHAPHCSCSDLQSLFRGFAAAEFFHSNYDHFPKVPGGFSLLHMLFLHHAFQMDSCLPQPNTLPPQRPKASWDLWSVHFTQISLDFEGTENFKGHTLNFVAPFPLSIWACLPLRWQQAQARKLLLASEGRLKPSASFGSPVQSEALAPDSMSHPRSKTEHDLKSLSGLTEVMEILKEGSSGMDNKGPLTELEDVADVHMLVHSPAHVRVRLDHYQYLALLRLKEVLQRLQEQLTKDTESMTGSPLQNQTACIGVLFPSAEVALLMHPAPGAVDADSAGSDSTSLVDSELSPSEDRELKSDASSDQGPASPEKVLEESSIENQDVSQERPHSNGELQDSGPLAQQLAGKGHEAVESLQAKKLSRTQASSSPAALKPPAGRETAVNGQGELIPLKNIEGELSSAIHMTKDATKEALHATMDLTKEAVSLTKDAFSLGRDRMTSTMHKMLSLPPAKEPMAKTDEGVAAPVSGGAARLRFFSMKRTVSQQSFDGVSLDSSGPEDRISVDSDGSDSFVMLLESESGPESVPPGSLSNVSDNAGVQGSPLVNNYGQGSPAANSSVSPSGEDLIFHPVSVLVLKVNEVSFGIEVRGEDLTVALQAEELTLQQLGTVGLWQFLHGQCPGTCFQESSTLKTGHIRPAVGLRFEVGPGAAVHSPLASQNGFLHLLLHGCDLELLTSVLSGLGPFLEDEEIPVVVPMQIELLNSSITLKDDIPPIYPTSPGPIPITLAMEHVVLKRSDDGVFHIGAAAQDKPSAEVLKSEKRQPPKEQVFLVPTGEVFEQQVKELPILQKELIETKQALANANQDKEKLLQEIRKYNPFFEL
Chain of UniProt Q9P253 (Q9P253 whole entry, looked up): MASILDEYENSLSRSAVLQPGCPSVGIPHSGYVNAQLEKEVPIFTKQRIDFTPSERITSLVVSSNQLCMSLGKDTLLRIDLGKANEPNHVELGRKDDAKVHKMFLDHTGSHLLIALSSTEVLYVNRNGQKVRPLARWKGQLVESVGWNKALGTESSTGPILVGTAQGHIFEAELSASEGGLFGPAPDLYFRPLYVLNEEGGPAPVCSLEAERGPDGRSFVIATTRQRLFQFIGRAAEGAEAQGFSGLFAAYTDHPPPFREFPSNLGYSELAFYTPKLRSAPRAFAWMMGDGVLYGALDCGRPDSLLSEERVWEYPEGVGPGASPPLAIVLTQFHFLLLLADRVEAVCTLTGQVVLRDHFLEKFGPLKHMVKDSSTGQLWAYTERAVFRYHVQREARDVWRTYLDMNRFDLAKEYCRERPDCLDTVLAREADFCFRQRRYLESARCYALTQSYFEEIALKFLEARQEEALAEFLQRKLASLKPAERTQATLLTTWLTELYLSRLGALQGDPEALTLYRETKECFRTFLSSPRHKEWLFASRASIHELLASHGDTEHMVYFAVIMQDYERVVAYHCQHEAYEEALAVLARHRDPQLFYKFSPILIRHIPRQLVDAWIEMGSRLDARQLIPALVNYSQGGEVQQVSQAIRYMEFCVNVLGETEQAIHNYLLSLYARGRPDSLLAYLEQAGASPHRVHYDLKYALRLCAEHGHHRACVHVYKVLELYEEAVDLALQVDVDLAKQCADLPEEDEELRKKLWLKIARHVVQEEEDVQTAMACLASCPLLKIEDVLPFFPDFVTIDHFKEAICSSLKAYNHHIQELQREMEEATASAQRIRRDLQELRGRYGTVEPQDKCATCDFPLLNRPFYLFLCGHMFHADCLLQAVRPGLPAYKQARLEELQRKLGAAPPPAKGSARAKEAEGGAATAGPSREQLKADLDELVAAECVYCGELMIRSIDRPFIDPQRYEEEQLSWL
Chain of UniProt Q9H6R7 (Q9H6R7 whole entry, looked up): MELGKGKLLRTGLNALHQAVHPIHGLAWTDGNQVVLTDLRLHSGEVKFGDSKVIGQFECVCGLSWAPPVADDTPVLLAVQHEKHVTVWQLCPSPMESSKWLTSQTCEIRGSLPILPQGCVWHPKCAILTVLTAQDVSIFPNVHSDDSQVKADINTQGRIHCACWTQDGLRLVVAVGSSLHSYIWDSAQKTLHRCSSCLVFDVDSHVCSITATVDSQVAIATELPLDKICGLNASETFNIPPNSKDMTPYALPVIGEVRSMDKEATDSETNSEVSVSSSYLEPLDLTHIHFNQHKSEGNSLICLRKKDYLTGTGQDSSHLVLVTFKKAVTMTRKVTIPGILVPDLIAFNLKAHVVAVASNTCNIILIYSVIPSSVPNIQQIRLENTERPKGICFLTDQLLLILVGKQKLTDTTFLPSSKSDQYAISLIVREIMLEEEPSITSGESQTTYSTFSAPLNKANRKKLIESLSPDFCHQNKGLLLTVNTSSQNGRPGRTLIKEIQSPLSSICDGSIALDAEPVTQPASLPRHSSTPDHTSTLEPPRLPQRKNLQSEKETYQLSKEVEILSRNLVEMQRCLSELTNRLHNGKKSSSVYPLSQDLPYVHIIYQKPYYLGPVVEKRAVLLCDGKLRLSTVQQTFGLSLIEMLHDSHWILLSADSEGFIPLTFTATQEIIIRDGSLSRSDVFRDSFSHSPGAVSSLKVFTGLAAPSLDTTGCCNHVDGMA
Chain of UniProt Q8WVY7 (Q8WVY7 whole entry, looked up): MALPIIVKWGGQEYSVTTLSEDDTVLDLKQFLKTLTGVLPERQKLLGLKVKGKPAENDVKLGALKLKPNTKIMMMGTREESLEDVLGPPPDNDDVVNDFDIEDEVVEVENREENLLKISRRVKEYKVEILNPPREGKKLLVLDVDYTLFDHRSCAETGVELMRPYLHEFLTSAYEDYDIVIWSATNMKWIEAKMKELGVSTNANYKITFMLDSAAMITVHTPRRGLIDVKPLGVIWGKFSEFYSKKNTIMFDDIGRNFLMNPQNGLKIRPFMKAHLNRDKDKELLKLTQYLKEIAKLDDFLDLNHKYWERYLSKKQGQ
Chain of UniProt Q53S58 (Q53S58 whole entry, looked up): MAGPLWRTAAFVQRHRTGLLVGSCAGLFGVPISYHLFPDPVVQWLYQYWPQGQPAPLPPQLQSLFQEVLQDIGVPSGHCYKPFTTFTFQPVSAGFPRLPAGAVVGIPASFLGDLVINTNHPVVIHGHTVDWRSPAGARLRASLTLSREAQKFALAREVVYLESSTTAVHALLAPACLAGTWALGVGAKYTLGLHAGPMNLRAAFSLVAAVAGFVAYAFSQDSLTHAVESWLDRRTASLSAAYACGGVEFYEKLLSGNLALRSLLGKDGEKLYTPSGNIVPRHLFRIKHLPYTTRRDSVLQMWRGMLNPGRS
Chain of UniProt P43897 (P43897 whole entry, looked up): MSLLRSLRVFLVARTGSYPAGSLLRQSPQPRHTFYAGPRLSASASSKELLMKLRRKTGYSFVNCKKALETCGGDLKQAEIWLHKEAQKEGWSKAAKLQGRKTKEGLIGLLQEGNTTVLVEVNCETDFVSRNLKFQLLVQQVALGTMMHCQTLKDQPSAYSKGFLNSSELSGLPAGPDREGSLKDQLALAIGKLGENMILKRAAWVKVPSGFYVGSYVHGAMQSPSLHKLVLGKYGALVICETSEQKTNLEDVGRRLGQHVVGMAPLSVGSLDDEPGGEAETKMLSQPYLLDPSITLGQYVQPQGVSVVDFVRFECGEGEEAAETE
Chain of UniProt Q86SZ2 (Q86SZ2 whole entry, looked up): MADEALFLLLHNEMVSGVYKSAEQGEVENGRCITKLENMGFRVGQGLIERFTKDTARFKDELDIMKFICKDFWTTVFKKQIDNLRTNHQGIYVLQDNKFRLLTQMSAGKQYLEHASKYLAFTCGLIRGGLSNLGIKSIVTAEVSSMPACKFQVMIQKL

In the case of TRAPPC6B (UniProt Q86SZ2), the log2 fold change (erlotinib) was 0.026, the log2 fold change [1] was 0.07 and the log2 fold change [2] was 0.315 (active). It also gave a log2 fold change [3] of -0.016, a log2 fold change [4] of 0.011 and a log2 fold change [5] of -0.006. For the same target, the log2 fold change [6] was -0.016, the log2 fold change [7] was -0.014 and the log2 fold change [8] was -0.048. It also gave a log2 fold change [9] of 0.018, a log2 fold change (IRAK-1-4 Inhibitor I) of -0.022 and a log2 fold change (ibrutinib) of 0.032. It also gave a log2 fold change [10] of -0.001, a log2 fold change (ralimetinib) of -0.015 and a log2 fold change [11] of -0.138. The log2 fold change [12] was 0.032, the log2 fold change [13] was 0.032 and the log2 fold change (pinometostat) was -0.036. For the same target, the log2 fold change [14] was 0.004 and the log2 fold change [15] was 0.004.

UBLCP1 (UniProt Q8WVY7) gave a log2 fold change (erlotinib) of 0.03, a log2 fold change [1] of 0.089 and a log2 fold change [2] of 0.024. It also gave a log2 fold change [3] of -0.022, a log2 fold change [4] of -0.029 and a log2 fold change [5] of 0.005. For the same target, the log2 fold change [6] was -0.019, the log2 fold change [7] was 0.038 and the log2 fold change [8] was 0.035. The log2 fold change [9] was -0.262 (active), the log2 fold change (IRAK-1-4 Inhibitor I) was -0.029 and the log2 fold change (ibrutinib) was -0.072. It also gave a log2 fold change [10] of -0.057, a log2 fold change (ralimetinib) of -0.104 and a log2 fold change [11] of -0.061. It also gave a log2 fold change [12] of -0.027, a log2 fold change [13] of 0.191 and a log2 fold change (pinometostat) of 0.017. The log2 fold change [14] was -0.023 and the log2 fold change [15] was -0.155.

VPS18 (UniProt Q9P253) was tested, and the log2 fold change (erlotinib) was 0.026, the log2 fold change [1] was 0.065 and the log2 fold change [2] was 0.019. It also gave a log2 fold change [3] of 0.023, a log2 fold change [4] of 0.04 and a log2 fold change [5] of 0.04. The log2 fold change [6] was -0.086, the log2 fold change [7] was -0.012 and the log2 fold change [8] was -0.006. It also gave a log2 fold change [9] of -0.024, a log2 fold change (IRAK-1-4 Inhibitor I) of -0.02 and a log2 fold change (ibrutinib) of -0.029. It also gave a log2 fold change [10] of -0.029, a log2 fold change (ralimetinib) of -0.037 and a log2 fold change [11] of -0.024. The log2 fold change [12] was -0.319, the log2 fold change [13] was 0.053 and the log2 fold change (pinometostat) was 0.055. The log2 fold change [14] was -0.019 and the log2 fold change [15] was 0.059.

TMEM177 (UniProt Q53S58) showed a log2 fold change (erlotinib) of 0.058, a log2 fold change [1] of 0.044 and a log2 fold change [2] of 0.03. For the same target, the log2 fold change [3] was -0.025, the log2 fold change [4] was 0.062 and the log2 fold change [5] was -0.015. The log2 fold change [6] was -0.034, the log2 fold change [7] was 0.01 and the log2 fold change [8] was 0.028. It also gave a log2 fold change [9] of 0.132, a log2 fold change (IRAK-1-4 Inhibitor I) of 0.06 and a log2 fold change (ibrutinib) of 0.079. For the same target, the log2 fold change [10] was 0.007, the log2 fold change (ralimetinib) was -0.068 and the log2 fold change [11] was -0.023. For the same target, the log2 fold change [12] was -0.131, the log2 fold change [13] was 0.045 and the log2 fold change (pinometostat) was -0.02. It also gave a log2 fold change [14] of -0.007 and a log2 fold change [15] of 0.028.

In the case of UHRF1BP1 (UniProt Q6BDS2), the log2 fold change (erlotinib) was -0.018, the log2 fold change [1] was -0.01 and the log2 fold change [2] was 0.011. It also gave a log2 fold change [3] of 0.033, a log2 fold change [4] of 0.001 and a log2 fold change [5] of 0.008. It also gave a log2 fold change [6] of -0.017, a log2 fold change [7] of -0.009 and a log2 fold change [8] of -0.013. For the same target, the log2 fold change [9] was 0.008, the log2 fold change (IRAK-1-4 Inhibitor I) was 0.007 and the log2 fold change (ibrutinib) was 0.023. The log2 fold change [10] was -0.034, the log2 fold change (ralimetinib) was -0.067 and the log2 fold change [11] was 0.097. For the same target, the log2 fold change [12] was 0.258 (active), the log2 fold change [13] was 0.03 and the log2 fold change (pinometostat) was 0.006. For the same target, the log2 fold change [14] was 0.001 and the log2 fold change [15] was 0.029.

WDR61 (UniProt Q9GZS3) showed a log2 fold change (erlotinib) of 0.021, a log2 fold change [1] of 0.066 and a log2 fold change [2] of 0.051. The log2 fold change [3] was 0.027, the log2 fold change [4] was 0.057 and the log2 fold change [5] was -0.016. For the same target, the log2 fold change [6] was 0.01, the log2 fold change [7] was 0 and the log2 fold change [8] was 0.077. For the same target, the log2 fold change [9] was 0.026, the log2 fold change (IRAK-1-4 Inhibitor I) was 0.037 and the log2 fold change (ibrutinib) was -0.015. The log2 fold change [10] was -0.057, the log2 fold change (ralimetinib) was -0.049 and the log2 fold change [11] was 0.008. It also gave a log2 fold change [12] of -0.016, a log2 fold change [13] of -0.009 and a log2 fold change (pinometostat) of 0.028. It also gave a log2 fold change [14] of 0.013 and a log2 fold change [15] of 0.004.

Work on TSFM (UniProt P43897) yielded a log2 fold change (erlotinib) of 0.037, a log2 fold change [1] of -0.004 and a log2 fold change [2] of 0.302. It also gave a log2 fold change [3] of -0.206, a log2 fold change [4] of 0.189 and a log2 fold change [5] of 0.044. The log2 fold change [6] was 0.11, the log2 fold change [7] was -0.069 and the log2 fold change [8] was -0.016. For the same target, the log2 fold change [9] was 0.095, the log2 fold change (IRAK-1-4 Inhibitor I) was -0.065 and the log2 fold change (ibrutinib) was -0.134. It also gave a log2 fold change [10] of -0.067, a log2 fold change (ralimetinib) of 0.011 and a log2 fold change [11] of -0.254. The log2 fold change [12] was 0.069, the log2 fold change [13] was -0.058 and the log2 fold change (pinometostat) was -0.08. It also gave a log2 fold change [14] of -0.066 and a log2 fold change [15] of 0.258.

Work on WDCP (UniProt Q9H6R7) yielded a log2 fold change (erlotinib) of 0.083, a log2 fold change [1] of -0.003 and a log2 fold change [2] of 0.058. The log2 fold change [3] was 0.065, the log2 fold change [4] was -0.015 and the log2 fold change [5] was 0.134. For the same target, the log2 fold change [6] was -0.022, the log2 fold change [7] was -0.068 and the log2 fold change [8] was -0.012. For the same target, the log2 fold change [9] was -0.011, the log2 fold change (IRAK-1-4 Inhibitor I) was -0.01 and the log2 fold change (ibrutinib) was -0.038. It also gave a log2 fold change [10] of 0.078, a log2 fold change (ralimetinib) of -0.006 and a log2 fold change [11] of -0.053. It also gave a log2 fold change [12] of 0.032, a log2 fold change [13] of 0.014 and a log2 fold change (pinometostat) of 0.076. It also gave a log2 fold change [14] of 0.055 and a log2 fold change [15] of 0.023.
